# Screen size: about 310,000 compounds; about 14,000 (4.5%) showed an effect of 50% or more. The effect is printed as a negative number. The entries come from a sample that favours strong results as a whole.
# Target: human ether-à-go-go-related gene (hERG) potassium channel (human, UniProt Q12809)
# Assay: primary screen, population patch clamp on CHO cells stably expressing hERG; higher = less effect of the substance
# 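Note: peak tail current of the secondary pulse compared with the same well before compound.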
# Sequence of human ether-à-go-go-related gene (hERG) potassium channel (Q12809 whole entry, looked up): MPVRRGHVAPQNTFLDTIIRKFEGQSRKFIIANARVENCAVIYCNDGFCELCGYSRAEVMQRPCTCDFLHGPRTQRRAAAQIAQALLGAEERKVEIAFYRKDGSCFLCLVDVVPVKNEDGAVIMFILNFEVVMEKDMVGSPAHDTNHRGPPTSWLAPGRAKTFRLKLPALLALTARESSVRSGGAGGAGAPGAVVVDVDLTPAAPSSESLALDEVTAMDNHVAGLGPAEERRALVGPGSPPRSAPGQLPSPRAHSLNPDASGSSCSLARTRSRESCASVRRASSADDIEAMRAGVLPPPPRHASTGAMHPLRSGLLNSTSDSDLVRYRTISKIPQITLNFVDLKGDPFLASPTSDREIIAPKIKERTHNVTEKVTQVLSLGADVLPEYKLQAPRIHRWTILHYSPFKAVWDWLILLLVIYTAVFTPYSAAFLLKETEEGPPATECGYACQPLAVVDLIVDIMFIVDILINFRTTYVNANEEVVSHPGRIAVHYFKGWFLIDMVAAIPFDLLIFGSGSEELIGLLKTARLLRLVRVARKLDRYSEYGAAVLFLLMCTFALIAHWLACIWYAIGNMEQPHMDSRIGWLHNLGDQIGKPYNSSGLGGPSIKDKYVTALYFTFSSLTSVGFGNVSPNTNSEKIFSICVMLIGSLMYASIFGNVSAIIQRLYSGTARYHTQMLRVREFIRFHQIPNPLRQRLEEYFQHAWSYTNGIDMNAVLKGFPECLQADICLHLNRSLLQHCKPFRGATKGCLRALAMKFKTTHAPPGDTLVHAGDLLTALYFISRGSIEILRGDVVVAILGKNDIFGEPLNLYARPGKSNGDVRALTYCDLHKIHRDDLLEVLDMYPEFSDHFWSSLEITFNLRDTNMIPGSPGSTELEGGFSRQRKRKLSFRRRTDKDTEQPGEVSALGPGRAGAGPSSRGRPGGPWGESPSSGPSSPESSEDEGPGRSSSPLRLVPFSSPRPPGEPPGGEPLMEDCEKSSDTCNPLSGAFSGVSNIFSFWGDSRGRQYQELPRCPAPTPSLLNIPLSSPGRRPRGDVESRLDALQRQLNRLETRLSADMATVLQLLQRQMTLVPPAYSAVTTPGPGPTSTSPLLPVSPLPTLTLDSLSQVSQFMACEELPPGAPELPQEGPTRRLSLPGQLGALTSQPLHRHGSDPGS
row,SMILES,"hERG current change (%, negative = inhibition) at 10uM [%]"
1,C=CCn1c(=O)n2ncnc2c2c3c(sc21)CCCC3,-59.3
2,CSc1nc(-c2ccccc2)c(C#N)c(=O)[nH]1,-5.88
3,O=C(Nc1ccccc1C(F)(F)F)N1CCN(C(c2ccccc2)c2ccccc2)CC1,15.5
4,CCN(CC(=O)Nc1ccc(C(=O)OC)cc1)C1CCCCC1,-1.85
5,Cc1ccc(S(=O)(=O)Nc2c(NC3CCCCC3)c3ccccc3oc2=O)cc1,-33.9
6,CC1=C(C(=O)Nc2ccc(F)cc2)C(c2ccc(C)o2)C2=C(CC(C)(C)CC2=O)N1 (stereo not shown),-7.85
7,COc1cc2nc(SCC(=O)NCCc3ccccc3)n(Cc3ccco3)c(=O)c2cc1OC,-43.3
8,CC(=O)N1CCN(CCN2C(C)=CC(=C(C#N)C#N)C=C2C)CC1,-3.8
9,CC1(C)CC(=O)c2c(O)c(-c3ccccc3)c(=O)n(-c3ccccc3)c2C1,-6.83
10,O=C(CNC(=O)c1ccccc1)OCC(=O)N1N=C(c2ccc(Cl)cc2)CC1c1ccco1 (stereo not shown),-72.5
11,N#C/C(=C/c1ccc(N2CCOCC2)c([N+](=O)[O-])c1)C(N)=O,-39.8
12,C/C(=C1/SC(N2CCCC2)=NC1=O)c1ccc(Br)cc1,-76.7
13,Cc1oc(-c2ccc(Cl)cc2)nc1CN1CCCC(C(=O)NCc2ccco2)C1 (stereo not shown),-71.9
14,Cc1ccc(C(=O)N2CCCC2)cc1S(=O)(=O)N1CCOCC1,1.43
15,O=C(C1=C[C@H](c2ccc(C(F)(F)F)cc2)C[C@H](OCc2ccc(CO)cc2)O1)N1CCN(Cc2ccccc2)CC1,-15.2
16,Cc1nn(C(C)C(=O)NC(C)CCc2ccccc2)c(=O)c2cc3occc3n12 (stereo not shown),-13.7
17,c1ccc(-c2nc(NC3CCCC3)c3ccccc3n2)cc1,20.5
18,O=C(Nc1c2c(nn1-c1ccccc1)CS(=O)C2)c1ccc(S(=O)(=O)N2CCOCC2)cc1 (stereo not shown),17.4
19,COC(=O)C1CCN(Cc2ccc(OCCCN3CCN(c4ccc([N+](=O)[O-])cc4)CC3)cc2)CC1,-73.7
20,Cc1cc(C)nc(SCc2nnc(SCC(N)=O)o2)n1,15.7
21,CC(C)CNc1nc(Oc2ccc(=O)[nH]n2)nc(N2CCOCC2)n1,7.99

row,SMILES,"hERG current change (%, negative = inhibition) at 10uM [%]"
1,O=C(Nc1cc(Cl)cc(Cl)c1)c1cccc(OC(F)F)c1,-2.79
2,O=C(NCCN1CCOCC1)C(=O)NCc1ccc2c(c1)OCO2,22.8
3,Nc1c(C(=O)NCC2CCCO2)c2nc3ccccc3nc2n1-c1ccccc1 (stereo not shown),2.35
4,O=S(=O)(Cc1cc(-c2ccccc2)no1)c1ccccc1,-2.75
5,CC(C)c1onc(C(=O)N2CCN(c3ccc(F)cc3)CC2)c1[N+](=O)[O-],-19.9
6,Cc1ccc(C(=O)/C=C/NCc2ccc(F)cc2)cc1,-9.71
7,CCOc1ccc(CNC(=O)CCCn2ccc3cc(S(=O)(=O)N4CCCC4)ccc32)cc1,-32.7
8,CCCC1=NN2C(=N)/C(=C\c3cc(C)n(-c4cc(C)cc(C)c4)c3C)C(=O)N=C2S1,-10.4
9,COc1ccc(C2(C(=O)NCCCN3CCOCC3)CCOCC2)cc1.Cl,10.6
10,CCOC(=O)C1CCCN(C(=S)Nc2ccc(OC)cc2)C1 (stereo not shown),5.25
11,Cn1c(SCC(=O)c2cccs2)nnc1-c1ccco1,11.8
12,Cc1ccc(S(=O)(=O)N2CCOCC2)cc1NC(=O)CSc1ncccn1,-4.68
13,CC(=O)c1ccc(NC(=O)C(=O)c2cn(CC(=O)N3CCCCC3)c3ccccc23)cc1,6.65
14,O=S(=O)(c1cccc(C(F)(F)F)c1)N1CCN(C(=S)NCc2ccco2)CC1,-5.8
15,CCc1ccc(CNC(=O)CCC(=O)N2Cc3cccc(OC)c3Oc3ncccc32)cc1,-75
16,Cc1ccccc1CS(=O)(=O)Cc1ccc(C(=O)NCCCN2CC(C)CC(C)C2)o1 (stereo not shown),-36.1
17,CC1CCCCC1NC(=O)COc1ncnc2sccc12 (stereo not shown),3.61
18,CC(=O)c1ccc(N2CCN(C(=O)CCS(=O)(=O)c3ccc(C)cc3)CC2)cc1,-41
19,COc1ccccc1C1=NOC(C)(c2sc(-c3ccccc3)nc2C)C1 (stereo not shown),21.7
20,CN(CCn1ccnc1)Cc1cn(Cc2ccccc2)nc1-c1ccc2c(c1)OCO2,-23.2
21,O=C(Nc1cccc(S(=O)(=O)N2CCCC2)c1)c1ccccc1OC(F)F,-13.7

row,SMILES,"hERG current change (%, negative = inhibition) at 10uM [%]"
1,Br.O=C(CN1C2=NCCCN2c2ccccc21)c1cccc(Br)c1,-71
2,COc1ccc(N2CCN(CC(=O)Nc3ccc(SC(F)F)cc3)CC2)cc1,-76.6
3,Cc1ccccc1NC(=O)Cn1c(=O)sc2ccccc21,-0.661
4,COC(=O)C[C@](O)(CCCC(C)(C)O)C(=O)O[C@@H]1C(OC)=C[C@]23CCCN2CCc2cc4c(cc2[C@H]13)OCO4,10.4
5,N#C/C(=C/c1cccc(O)c1)C(=O)NCc1ccc(Cl)cc1,31
6,Cc1ccc(N2CC(C(=O)N3CCC(C(=O)Nc4cccc(Br)c4)CC3)CC2=O)cc1 (stereo not shown),-60.1
7,CCc1c(C(=O)NCCc2cccc(C)c2)[nH]c(C)c1C(C)=O,12.2
8,Br.COc1ccc(-c2csc(CCN3N=C(C)CC3=O)n2)cc1,12.7
9,Cc1ccc(C)n1NC(=O)c1ccco1,14.8
10,OC(COC1CCCCC1)CN1CCN(c2ccccc2)CC1 (stereo not shown),-29.8
11,CN(C)Cc1cc2ccccc2c2c1COC2,-0.493
12,COC(=O)C1=C(N)Oc2cc(N(C)C)ccc2C1c1ccccc1OC (stereo not shown),-84.3
13,O=C(OCC(=O)N1CCN(C(=O)c2ccco2)CC1)c1ccccc1OCc1ccccc1,-43.3
14,CCCCC(CC)CNC(=O)C1C2C=CC(C2)C1C(=O)O (stereo not shown),-4.63
15,Clc1cc(Br)ccc1OCCOCCN1CCCC1.O=C(O)C(=O)O,-57.1
16,O=C(c1ccc(Cl)cc1)N1CCN(S(=O)(=O)/C=C/c2ccccc2)CC1,-54.8
17,CC(/C=N/Nc1nncc(=O)[nH]1)=C\c1ccccc1,3.08
18,CCOC(=O)c1c(N)nn(C(=O)C(C)C)c1-c1ccc(OC)cc1,22.1
19,Cc1cc2nnc(SCC(=O)NCc3cccs3)n2c(N)n1,-8.37

# Source: PMC4336329 (PLoS ONE, 2015)
